G9a inh = qHTS Assay for Inhibitors of Histone Lysine Methyltransferase G9a | G9a H3K9 monomethylation, AlphaScreen, 2 h | Histone-lysine N-methyltransferase EHMT2 (Homo sapiens), Q96KQ7 | Potency, µM (series often up to 102 µM), for the others: at the top dose activity, negative = inhibition, hits mostly inhibitors | 8.8% of 350,000 active; note: potency is the fitted concentration of half-maximal effect; % is set by controls: 0 for no effect and ±100 for the full control effect; nearly all actives have a fitted effect of over 75% in size
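Enzyme 20 nM + cpd, 15 min RT; add b-H3K9 pep 500 nM / SAM 20 uM; 2 h RT; anti-H3K9me1 Ab 0.5 ug/mL + SA donor / anti-rabbit acceptor beads 20 ug/mL each, 10 min; AlphaScreen read.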
JMJD2A Tudor = qHTS Assay for Inhibitors of JMJD2A-Tudor Domain; Lysine-specific demethylase 4A (Homo sapiens), O75164; AlphaScreen JMJD2A-Tudor / H3K4me3 peptide binding; Potency, µM (series often up to 114 µM), for the others: top-dose activity change, negative = inhibition, most hits filed as inhibitors; 4.4% of 390,000 active; AID 504339, 2011; note: potency is the fitted concentration of half-maximal effect; % is set by controls: 0 for no effect and ±100 for the full control effect; nearly all actives have a fitted effect of over 50% in size
BAZ2B inh = qHTS Assay for Inhibitors of BAZ2B; 4.4% of 360,000 active; AlphaScreen BAZ2B-H3K14Ac peptide displacement; Bromodomain adjacent to zinc finger domain protein 2B (Homo sapiens), Q9UIF8; AID 504333, 2011; Potency, µM (doses to about 114 µM), inactives show at the top dose activity change, negative = inhibition, most hits filed as inhibitors; note: potency is the fitted concentration of half-maximal effect; % is set by controls: 0 for no effect and ±100 for the full control effect; nearly all actives have a fitted effect of over 60% in size
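AlphaScreen displacement: compounds (up to 110uM) incubated 30 min at room temperature with a preformed 50 nM BAZ2B/50 nM biotinylated H3K14Ac peptide complex in PBS pH 7.4 with Tween-20. Donor and acceptor beads at 10 ug/mL final added, 20 min light-protected before reading.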
PLK1 PBD inh = qHTS for Inhibitors of PLK1-PDB (polo-like kinase 1 - polo-box domain): Primary Screen; Potency, µM, inactives show max response, negative = inhibition, usual class: inhibitors; Plk1 PBD binding of FITC phosphopeptide, fluorescence polarization; Serine/threonine-protein kinase PLK1 (Homo sapiens), P53350; 2.8% of 360,000 active; note: potency is the fitted concentration of half-maximal effect; series mostly up to about 57 µM; % is set by controls: 0 for no effect and ±100 for the full control effect; nearly all actives have a fitted effect of over 65% in size
Target sequence (P53350 whole entry, looked up, the tested form may be a part): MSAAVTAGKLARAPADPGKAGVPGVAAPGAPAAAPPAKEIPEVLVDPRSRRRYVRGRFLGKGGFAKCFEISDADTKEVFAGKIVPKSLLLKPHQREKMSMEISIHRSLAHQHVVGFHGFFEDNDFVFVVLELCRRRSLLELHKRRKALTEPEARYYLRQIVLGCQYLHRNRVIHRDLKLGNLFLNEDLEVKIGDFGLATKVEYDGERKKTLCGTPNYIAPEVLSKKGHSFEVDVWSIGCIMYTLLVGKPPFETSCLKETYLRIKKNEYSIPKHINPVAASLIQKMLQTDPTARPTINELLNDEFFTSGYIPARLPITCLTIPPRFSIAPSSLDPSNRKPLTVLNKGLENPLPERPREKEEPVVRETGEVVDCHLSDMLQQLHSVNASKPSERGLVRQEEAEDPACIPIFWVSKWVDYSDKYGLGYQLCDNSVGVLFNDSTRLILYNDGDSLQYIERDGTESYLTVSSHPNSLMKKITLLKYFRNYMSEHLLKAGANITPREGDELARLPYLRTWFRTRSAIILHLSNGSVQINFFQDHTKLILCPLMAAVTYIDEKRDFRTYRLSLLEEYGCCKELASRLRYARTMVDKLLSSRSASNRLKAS
HP1b chromo inh = HTS for Inhibitors of HP1-beta Chromodomain Interactions with Methylated Histone Tails; AlphaScreen HP1-beta / biotin-H3K9me3 peptide binding; Potency, µM (top dose mostly 114 µM), without a hit: at the highest dose activity change, negative = inhibition, actives largely listed as inhibitors; AID 540317, 2011; 0.56% of 390,000 active; note: potency is the fitted concentration of half-maximal effect; nearly all actives have a fitted effect of over 70% in size
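AlphaScreen: HP1-beta (50 nM) preformed 30 min with biotin-H3(1-18)K9me3 peptide (50 nM) in PBS pH 7.4, 0.01% Tween-20. Compound added for 30 min at RT, then streptavidin donor/nickel chelate acceptor beads (10 ug/mL) for 30 min.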
PI5P4K alpha inh = qHTS for Inhibitors of phosphatidylinositol 5-phosphate 4-kinase (PI5P4K); Phosphatidylinositol 5-phosphate 4-kinase type-2 alpha (Homo sapiens), P48426; PI5P4Kalpha enzyme, ADP-Glo luminescence, 60 min; hits give low values; max response, %; 1.2% of 330,000 active; AID 652105, 2013; active = max response of -50% or lower; inconclusive = between -30% and -50%; inactive = -30% or higher; note: value at the top dose of about 77 µM; % is set by controls: 0 for no effect and ±100 for the full control effect
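Controls without substrate or without enzyme flank wells where PI5P4Kalpha converts substrate using 5 microM ATP (final). Incubation lasts 60 minutes at room temperature; ADP formed is read by ADP-Glo luminescence.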
An asterisk follows results filed as active; ? = inconclusive; . = no result shown; [ ] = remark or other dose. Sampled rows, rich in hits. Any-hit rate of the full collection: about 12%. Unless noted, calls come from the whole dose curve; as a rule, active = well fitted curve in the direction sought with a large enough effect; inconclusive = small, poorly fitted or top-dose-only effect, or another doubt; inactive = no such curve, though single readings can be large; an effect the other way counts as inactive or inconclusive.

SMILES | G9a inh | JMJD2A Tudor | BAZ2B inh | PLK1 PBD inh | HP1b chromo inh | PI5P4K alpha inh
CCOC(=O)N1CCN(C2=C(NS(=O)(=O)c3ccc(Br)cc3)C(=O)c3ccccc3C2=O)CC1 | . | . | . | -18.3% | . | -19.3
CCS(=O)(=O)C1=NN2C(=N)/C(=C\c3ccc(OCCOc4cccc(OC)c4)c(OC)c3)C(=O)N=C2S1 | 56.2µM* | 56.2µM* | 35.5µM* | 23.8µM* | 5.3% | -78.0*
CC(C)Cc1ccc(C(C)/C=C2/CCC(CN3CCCCC3)C2=O)cc1 (stereo not drawn) | . | ? | . | 13.4µM* | 29.6% | -23.5
CCOC(=O)N1CCc2c(sc3c2c(=O)n(-c2ccc(F)cc2)c(=O)n3CC(=O)c2ccc(Cl)cc2)C1 | 3.5%[59 µM] | 0.7% | -6.7% | . | 30.3% | .
Oc1c(Cl)cc(Cl)cc1CNc1nccs1 | 79.4µM* | -13.1% | 0.0% | 1.3% | 16.2% | 0.8
CN(C)c1ccc(/C=N/N2CCN(Cc3ccccc3Cl)CC2)cc1 | ? | 31.6µM* | 50.1µM* | -1.5% | ? | 15.1
CCCCCNC(=O)C(c1ccc(C(F)(F)F)cc1)n1c(=O)c(-c2ccco2)nc2ccccc21 (stereo not drawn) | . | . | . | -9.1% | . | -60.2*
COc1cccc(C2c3[nH]c4ccccc4c3CCN2Cc2cnc(C)s2)c1OC (stereo not drawn) | 0.6% | ? | 25.1µM* | -10.2% | -10.8% | 1.2
Cc1ccc(Cn2ncc(Cl)c(Cl)c2=O)cc1 | 0.7% | 8.8% | 3.2% | ? | 61.0% | -18.0
CCOc1ccccc1NC(=O)c1c(NC(=O)Cc2ccc(OC)cc2)sc2c1CCC2 | 3.0%[59 µM] | -3.9% | 2.5% | . | 33.2% | .
C/C=C/C=C/C(=O)N1CC2(CC(c3cccc(NC(=O)CCCCC)c3)=NO2)C[C@H]1C(N)=O (stereo partly drawn) | ? | -28.5% | -5.7% | -29.2% | -4.0% | -75.7*
CCN(Cc1cc(OC)c(OC)c(OC)c1)C(=S)Nc1cccc(SC)c1 | -8.8% | -7.3% | -24.0% | 3.3% | 17.4% | -1.7
Cc1cc(NS(=O)(=O)c2ccc3c(c2)CCC(=O)N3)ccc1F | . | -13.5% | . | . | . | .
Cc1ccc(SCC(=O)NNC(=O)c2cncc(Br)c2)cc1 | . | -4.8% | . | -2.3% | 42.7% | -3.1
CCS(=O)(=O)C1=NN2C(=N)/C(=C\c3ccc(OS(=O)(=O)c4ccccc4)c(OC)c3)C(=O)N=C2S1 | -5.5%[0.0925 µM] | . | 56.2µM* | . | . | .
Cc1cccc(Nc2nnc(SCC(=O)c3ccc(O)cc3O)s2)c1 | 44.7µM* | -26.7% | -4.6% | -27.1% | 38.3% | -15.4
O=C(O)c1cccc(-n2sc3ccccc3c2=O)c1 | 7.3%[0.501 µM] | 2.82µM* | 8.91µM* | 1.19µM* | 73.2% | -102.9*
CC(NC(=O)CCNS(=O)(=O)c1ccc2c(c1)oc(=O)n2C)c1ccccc1 (stereo not drawn) | 22.9% | -5.5% | 0.9% | -2.6% | 27.1% | 6.2
Cc1c(Cl)cccc1NC(=O)Nc1nnc(N2CCCCCC2)s1 | -5.1%[59 µM] | -13.6% | 3.3% | . | 18.4% | .
Nc1ccc(Cn2ccc3c4c(N)nc(N)nc4ccc32)cc1 | . | 44.7µM* | . | 2.1% | 79.4µM* | ?
CN(C)Cc1c(O)ccc2c(=O)c(-c3ccc(Cl)cc3)coc12 | . | ? | -3.0% | -3.1% | 23.4% | -2.0
c1ccc2c(c1)OCC(c1nnc3sc(-c4cnccn4)nn13)O2 (stereo not drawn) | 7.94µM* | -26.3% | 4.9% | 28.2µM* | -25.3% | .
Cc1cc(NC(=O)CCn2c(=O)c3cccn3c3cccnc32)ccc1Br | -2.1%[59 µM] | 5.1% | -4.1% | . | 45.3% | .
CSc1nc(-c2ccc(N(C)C)cc2)c(C#N)c(=O)n1C | 11.1% | 15.6% | 30.9% | ? | 77.7% | 4.7
Cc1nc(-c2ccccc2)sc1-c1n[nH]c(=S)n1C | 3.55µM* | 10µM* | 79.4µM* | -2.0% | 12.0% | .

Source: PubChem (National Center for Advancing Translational Sciences (NCATS))
